A number with no mark means an inactive call.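 How the source made its calls, unless noted: active means luciferase signal above three times the same-plate solvent-only control wells; inactive means the rest.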
The compounds below were run against NAD(+) hydrolase SARM1 (Homo sapiens) (UniProt Q6SZW1) (assay: SARM1 TIR NADase inhibitors, cell lysate, NAD-Glo luminescence (AID 1508614;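 active means compound whose remaining NAD level is above about 45 nM, limit read from the data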)). Settings: SAM-TIR HEK293T lysate NADase, at 1 µM, stronger effect = higher value.
Sequence of NAD(+) hydrolase SARM1 (Homo sapiens) (Q6SZW1 whole entry, looked up): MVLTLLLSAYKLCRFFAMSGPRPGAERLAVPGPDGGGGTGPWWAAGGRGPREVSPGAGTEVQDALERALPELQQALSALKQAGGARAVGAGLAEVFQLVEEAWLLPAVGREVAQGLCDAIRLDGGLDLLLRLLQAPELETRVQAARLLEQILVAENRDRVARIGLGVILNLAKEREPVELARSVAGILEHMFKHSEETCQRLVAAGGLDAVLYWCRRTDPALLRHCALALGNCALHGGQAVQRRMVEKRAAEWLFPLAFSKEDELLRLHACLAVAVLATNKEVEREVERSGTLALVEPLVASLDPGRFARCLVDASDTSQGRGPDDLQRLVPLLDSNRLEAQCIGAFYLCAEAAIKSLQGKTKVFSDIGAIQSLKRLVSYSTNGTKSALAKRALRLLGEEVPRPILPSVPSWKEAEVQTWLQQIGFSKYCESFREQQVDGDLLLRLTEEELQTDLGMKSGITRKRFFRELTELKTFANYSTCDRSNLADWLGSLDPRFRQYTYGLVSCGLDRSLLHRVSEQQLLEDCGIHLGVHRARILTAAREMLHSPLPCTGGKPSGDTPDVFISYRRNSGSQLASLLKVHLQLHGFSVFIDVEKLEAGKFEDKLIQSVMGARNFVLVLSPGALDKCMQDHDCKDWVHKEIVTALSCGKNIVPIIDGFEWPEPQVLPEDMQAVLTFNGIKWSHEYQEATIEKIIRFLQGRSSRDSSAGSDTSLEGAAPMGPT

| SMILES | remaining NAD |
| --- | --- |
| O=c1nc(O)n(Cl)c(=O)n1Cl | 10 nM |
| C=CCNCCCCCCCCCC (tested in a mixture with another compound) | 10 nM |
| COc1ccc(O)c(C(C)(C)C)c1 | 10 nM |
| CC(N)C(O)c1ccccc1 (configuration not stated) | 10 nM |
| OC[C@@H](O)[C@H]1O[C@@H]2O[C@H](C(Cl)(Cl)Cl)O[C@@H]2[C@H]1O | 10 nM |
| O=C(NN=Cc1ccc([N+](=O)[O-])o1)c1cc([N+](=O)[O-])cc([N+](=O)[O-])c1O | 10 nM |
| CCN1C[C@]2(COC)[C@H](O)C[C@H](OC)[C@]34C1[C@H]([C@H](OC)[C@H]23)[C@]1(OC(C)=O)[C@H]2[C@@H](OC(=O)c3ccccc3)[C@](O)(C[C@H]24)[C@@H](OC)[C@@H]1O | 10 nM |
| CC[C@@H](c1cccc(O)c1)[C@@H](C)CN(C)C | 10 nM |
| CC(=O)[C@H]1CC[C@H]2[C@@H]3CC[C@@H]4C[C@H](O)CC[C@]4(C)[C@H]3CC[C@]12C | 10 nM |
| CC[C@H]1[C@@H]2C[C@H]3[C@@H]4N(C)c5ccccc5[C@]45C[C@@H]([C@H]2[C@H]5O)N3[C@@H]1O | 10 nM |
| C=C[C@H]1CN2CC[C@H]1C[C@H]2[C@H](OC(=O)OCC)c1ccnc2ccc(OC)cc12 | 10 nM |
| NC(=O)C[S@@](=O)C(c1ccccc1)c1ccccc1 | 10 nM |
| C[N+]1([O-])[C@@H]2CC[C@H]1CC(OC(=O)C(CO)c1ccccc1)C2 (some centres not stated) | 10 nM |
| CN1C2CC(OC(=O)C(CO)c3ccccc3)CC1C(O)C2 (configuration not stated) | 10 nM |

These compounds were tested against Mitogen-activated protein kinase 7 (Homo sapiens) (UniProt Q13164) (assay: ERK5 transactivation activators in reporter cells, primary screen, cell-based, HTS (AID 1508626;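 further: luciferase driven by Gal4-ERK5 fusion binding five Gal4 sites before minimal TATA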)). Settings: HeLa Gal4-ERK5 transactivation, 18 h, at 5 µM, stronger effect = higher value.
Sequence of Mitogen-activated protein kinase 7 (Homo sapiens) (Q13164 whole entry, looked up, the tested form may be a part): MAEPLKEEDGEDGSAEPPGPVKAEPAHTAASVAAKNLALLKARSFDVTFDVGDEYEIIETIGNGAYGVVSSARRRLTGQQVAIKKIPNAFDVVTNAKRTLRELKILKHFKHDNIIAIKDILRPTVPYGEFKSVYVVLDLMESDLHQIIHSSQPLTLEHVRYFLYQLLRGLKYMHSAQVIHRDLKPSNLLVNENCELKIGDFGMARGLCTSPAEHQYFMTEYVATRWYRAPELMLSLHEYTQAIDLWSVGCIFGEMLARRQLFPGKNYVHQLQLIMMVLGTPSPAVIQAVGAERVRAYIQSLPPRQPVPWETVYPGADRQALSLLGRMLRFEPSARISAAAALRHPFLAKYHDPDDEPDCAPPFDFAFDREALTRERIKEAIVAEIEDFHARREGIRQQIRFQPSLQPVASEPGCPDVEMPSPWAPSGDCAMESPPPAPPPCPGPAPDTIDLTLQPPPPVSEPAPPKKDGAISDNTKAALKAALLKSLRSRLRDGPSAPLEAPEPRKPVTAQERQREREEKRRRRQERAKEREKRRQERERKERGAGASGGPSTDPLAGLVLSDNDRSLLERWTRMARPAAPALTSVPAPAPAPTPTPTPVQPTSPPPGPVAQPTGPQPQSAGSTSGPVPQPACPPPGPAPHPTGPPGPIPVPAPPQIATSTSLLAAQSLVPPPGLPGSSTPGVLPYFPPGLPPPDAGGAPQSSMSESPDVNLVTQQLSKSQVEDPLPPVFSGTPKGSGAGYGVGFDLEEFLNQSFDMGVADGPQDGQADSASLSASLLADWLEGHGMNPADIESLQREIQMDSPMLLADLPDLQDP

| SMILES | luciferase signal |
| --- | --- |
| CC(=O)OC1C[C@@]2(C)[C@H](c3ccoc3)C[C@H]3O[C@]32[C@]2(C)C(=O)C(O)=C3C(C)(C)C(=O)C=C[C@]3(C)C12 (some centres not stated) | 12 AU |
| COC1=C[C@]23CCCN2CCc2cc4c(cc2[C@@H]3[C@@H]1O)OCO4 | 56 AU |
| CC(C)c1cc2c(c(O)c1O)[C@@]1(C(=O)O)CCCC(C)(C)[C@@H]1CC2 | 52 AU |
| CC(=O)O[C@@H]1CC[C@@]2(C)[C@@H](CC[C@@H]3[C@@H]2CC[C@]2(C)C(=O)CC[C@@H]32)C1 | 28 AU |
| CC[C@@H](C)C(=O)O[C@H]1[C@H](O)[C@H]2[C@@H](CN3C[C@@H](C)CC[C@H]3[C@@]2(C)O)[C@@H]2C[C@]34O[C@]5(O)[C@@H](OC(=O)[C@](C)(O)[C@@H](C)O)CC[C@@]3(C)[C@@H]5[C@@H](OC(C)=O)[C@@H](OC(C)=O)[C@H]4[C@@]21O | 88 AU |
| COc1cc([C@@H]2c3cc4c(cc3[C@@H](O)[C@H]3COC(=O)[C@H]23)OCO4)cc(OC)c1O | 72 AU |
| CCC(C)C(=O)OC1C[C@@]2(C)[C@H](c3ccoc3)OC(=O)CC23OC2(C)OC34C(OC(=O)C(C)C)[C@@]3(O)[C@@H](OC(=O)C5(C)OC5C)[C@@]5(C)C[C@]3(O)[C@@](C)([C@H]5CC(=O)OC)C14O2 (some centres not stated) | 44 AU |
| C[C@@H]1O[C@@H](O[C@H]2CC[C@]3(C=O)[C@H]4CC[C@]5(C)[C@@H](C6=CC(=O)OC6)CC[C@]5(O)[C@@H]4CC[C@]3(O)C2)[C@H](O)[C@H](O)[C@H]1O | 4 AU |
| C[C@]12CCC(=O)C[C@@H]1CC[C@@H]1[C@@H]2CC[C@]2(C)C(=O)CC[C@@H]12 | 68 AU |
| COC(=O)C1=CO[C@@H](C)[C@@H]2CN3CC[C@@]4(C(=O)Nc5ccccc54)[C@H]3C[C@H]12 | 32 AU |
| COc1cc2c(cc1OC)[C@@H]1C(=O)c3ccc4c(c3O[C@@H]1CO2)C[C@H](C(C)C)O4 | 152 AU |
| CN(CC[C@H](N)CC(=O)N[C@H]1C=C[C@H](n2ccc(N)nc2=O)O[C@@H]1C(=O)O)C(=N)N | 80 AU |
| CCN1C[C@]2(COC)[C@H](O)C[C@H](OC)[C@]34C1[C@H]([C@H](OC)[C@H]23)[C@]1(OC(C)=O)[C@H]2[C@@H](OC(=O)c3ccccc3)[C@](O)(C[C@H]24)[C@@H](OC)[C@@H]1O | 16 AU |
| CC(=O)O[C@H]1[C@H]2[C@@H](OC(=O)Cc3ccccc3)[C@@H](C)C[C@]2(OC(C)=O)C(=O)/C(C)=C/[C@@H]2[C@H](CC[C@@]13CO3)C2(C)C | 56 AU |
| CC[C@H]1[C@@H]2C[C@H]3[C@@H]4N(C)c5ccccc5[C@]45C[C@@H]([C@H]2[C@H]5O)N3[C@@H]1O | 116 AU |
| CC(=O)OC1CCC2(C)C(CCC3C2CCC2(C)C(C4=CC(=O)OC4)C(OC(C)=O)CC32O)C1 (configuration not stated) | 16 AU |
| C=C[C@H]1CN2CC[C@H]1C[C@H]2[C@H](OC(=O)OCC)c1ccnc2ccc(OC)cc12 | 28 AU |
| CN[C@@H]1[C@@H](O)[C@@H](O[C@@H]2[C@@H](O)[C@H](O[C@H]3O[C@H]([C@@H](C)O)[C@@H](O)[C@H](O)[C@H]3N)[C@@H](N)C[C@H]2N)OC[C@]1(C)O | 52 AU |
| C[C@@H]1CC[C@@]2(OC1)O[C@H]1[C@@H](O)[C@H]3[C@@H]4CC[C@H]5C[C@@H](O[C@@H]6O[C@H](CO)[C@H](O[C@@H]7O[C@H](CO)[C@@H](O)[C@H](O[C@@H]8OC[C@@H](O)[C@H](O)[C@H]8O)[C@H]7O[C@@H]7O[C@H](CO)[C@H](O)[C@H](O[C@@H]8O[C@H](CO)[C@@H](O)[C@H](O)[C@H]8O)[C@H]7O)[C@H](O)[C@H]6O)[C@H](O)C[C@]5(C)[C@H]4CC[C@]3(C)[C@H]1[C@@H]2C | 48 AU |
| CC(=O)O[C@@H]1[C@H]2CC[C@H]3[C@@](C)(O)[C@@H]4C[C@H](O)C(C)(C)[C@@]4(O)[C@@H](O)C[C@@]13C[C@@]2(C)O | 32 AU |
| CC(=O)OCC1=C(C(=O)O)N2C(=O)[C@@H](NC(=O)CCCC(N)C(=O)O)[C@H]2SC1 (some centres not stated) | 56 AU |
| CC[C@]12C=CCN3CC[C@@]4(c5ccc(OC)cc5N(C)[C@H]4[C@@](O)(C(=O)OC)[C@@H]1OC(C)=O)[C@@H]32 | 44 AU |
| C[N+]12CC[C@@]34c5ccccc5N5C(=O)CC6OCC=C(C1)[C@H](CC32)[C@@H]6C54 (some centres not stated) | 140 AU |
| CCN1C[C@]2(OC(=O)c3ccccc3NC(C)=O)CC[C@H](OC)[C@]34C1[C@H](C[C@H]23)[C@@]1(O)C[C@H](OC)[C@H]2C[C@@H]4[C@]1(O)[C@H]2OC | 84 AU |
| COC(=O)C1=CO[C@@H](C)[C@@H]2CN3CC[C@@]4(C(=O)Nc5ccccc54)[C@@H]3C[C@H]12 | 24 AU |
| CC(C)[C@@H]1NC(=O)[C@H](C)OC(=O)[C@@H](C(C)C)NC(=O)[C@@H](C(C)C)OC(=O)[C@H](C(C)C)NC(=O)[C@H](C)OC(=O)[C@@H](C(C)C)NC(=O)[C@@H](C(C)C)OC(=O)[C@H](C(C)C)NC(=O)[C@H](C)OC(=O)[C@@H](C(C)C)NC(=O)[C@@H](C(C)C)OC1=O | 36 AU |
| CC(=O)[C@H]1CC[C@H]2[C@@H]3CC[C@H]4C[C@H](O)CC[C@]4(C)[C@H]3CC[C@]12C | 24 AU |
| CC(=O)O[C@H]1C(=O)[C@@]2(C)[C@H]([C@H](OC(=O)c3ccccc3)[C@]3(O)C[C@H](O)C(C)=C1C3(C)C)[C@]1(OC(C)=O)CO[C@@H]1C[C@@H]2O | 136 AU |
